TrxR1 substrate – substrates of rat thioredoxin reductase 1; Potency, µM (top dose mostly 114 µM); AID 588456; 390,000 tested, 0.01% active; purified TrxR1 substrate turnover, NADPH consumption readout; note: nearly all actives have a fitted effect of over 50% in size
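Rat TrxR1, dispensed at 90 nM, was prereduced with 400 uM NADPH (final) for 5 min at ~22 deg C, then incubated with compound 15 min before 400 uM selenite. A first-read NADPH fluorescence drop versus no-compound background flagged substrates.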
IDH1 R132H inh – human IDH1 R132H inhibition. IDH1-R132H enzyme, NADPH consumption, diaphorase/resazurin fluorescence. Potency, µM (highest dose often 76.6 µM), actives largely listed as inhibitors. AID 602179. O75874. 390,000 tested, 0.093% active; note: nearly all actives have a fitted effect of over 65% in size
Target sequence (O75874 whole entry R132H, stated change not applied): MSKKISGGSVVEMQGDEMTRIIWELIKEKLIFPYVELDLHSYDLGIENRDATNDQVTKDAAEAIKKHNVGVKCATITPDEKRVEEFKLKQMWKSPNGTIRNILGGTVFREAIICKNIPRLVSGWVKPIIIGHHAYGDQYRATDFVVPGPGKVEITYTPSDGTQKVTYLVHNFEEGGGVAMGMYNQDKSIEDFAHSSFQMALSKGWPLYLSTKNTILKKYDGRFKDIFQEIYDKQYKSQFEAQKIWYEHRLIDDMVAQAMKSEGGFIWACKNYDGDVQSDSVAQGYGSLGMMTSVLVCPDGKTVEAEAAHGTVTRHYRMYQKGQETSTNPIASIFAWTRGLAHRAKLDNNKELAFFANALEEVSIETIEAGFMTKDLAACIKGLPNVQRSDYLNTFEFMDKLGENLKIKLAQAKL
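IDH1-R132H (0.5 ug/mL dispensed) in pH 7.5 Tris buffer was preincubated 30 min with compound, then given a substrate mix of 0.016 mM NADPH and 2 mM alpha-KG for 80 min at room temperature; remaining NADPH was read by diaphorase/resazurin fluorescence.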
BRCA1 expr act – activators of BRCA1 expression; 380,000 tested, 1.1% active; MCF7-BRCA1-FFLuc reporter, luminescence, 48 h; response scale: scaled: vehicle 0%, 10 µM genistein 100%; Potency, µM (series often up to 46.1 µM), actives largely listed as activators; note: nearly all actives have a fitted effect of over 80% in size
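Using MCF7 cells harboring a BRCA1 firefly luciferase reporter, plated 2 h before compound pinning, the screen measured luminescence after 48 h incubation. Responses were normalized to DMSO and 10 microM genistein, then fitted for concentration-effect.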
IL-2 act – activators of IL-2 | IL-2 activation reporter assay, cell-based qHTS; stimulated with anti-CD3/CD4/CD28 beads; in transgenic mouse T cells | AID 652025 | 360,000 tested, 0.065% active | activation, % (series mostly up to about 46 µM); in the data active = activation above about 50%; inconclusive = mostly about 30% to 49%
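Unstimulated transgenic mouse T cells; 60-min compound exposure; bead-based TCR/CD4/CD28 stimulation; 18 h culture, 37 degrees C; dual fluorescence (EGFP, DsRed) plate cytometry.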
Giardia kill – kills Giardia lamblia. 340,000 tested, 0.15% active. activity change, % at 7.66 µM, hits read low. Giardia lamblia trophozoite viability; in the data active = activity change below about -80%; inconclusive = between about -30% and that limit;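 note: parasites exposed to compound for two days anaerobically before the ATP read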
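Luminescent ATP signal served as the viability read-out, measured 15-30 min after adding ATP detection reagent to trophozoites that had been incubated with compounds for 48 hrs at 37 deg C anaerobically at 100 cells/well.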
rTrxR1 inhibitor – inhibitors of rat thioredoxin reductase 1. O89049. recombinant rTrxR1, NADPH fluorescence consumption, selenite substrate. Potency, µM (titrated, usually from 114 µM), most hits filed as inhibitors. 390,000 tested, 1% active; note: nearly all actives have a fitted effect of over 65% in size
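Rat TrxR1 (90 nM in the dispensed reagent) was pre-reduced with 400 uM NADPH for 5 min at room temperature, then incubated with compound for 15 min. After 400 uM selenite was added, NADPH fluorescence (Ex 340/Em 450 nm) was followed for 8 min.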
Of the large screens only hits and unclear results are named; the others gave an inactive call. A selection: hits, their analogues and other compounds. The true share with any hit is near 2.2%. Unless noted, calls come from the whole dose curve; as a rule, active = well fitted curve in the direction sought with a large enough effect; inconclusive = small, poorly fitted or top-dose-only effect, or another doubt; inactive = no such curve, though single readings can be large; an effect the other way counts as inactive or inconclusive.

CC(C)CCNC(=O)c1ccc2c(c1)N(Cc1ccccc1F)C(=O)c1ccccc1S2(=O)=O	none (no result: IL-2 act, Giardia kill)
O=[N+]([O-])c1ccc(/C=N\NS(=O)(=O)c2ccc(F)cc2)o1	Giardia kill inconclusive, rTrxR1 inhibitor 32µM
O=C(COc1ccc(F)cc1)Nc1ccc2nc(SCC(=O)N3CCOCC3)sc2c1	none (no result: BRCA1 expr act, IL-2 act, Giardia kill)
COc1cccc(Cn2cnc3c(sc4nc(C)cc(C)c43)c2=O)c1	none
CCOC(=O)c1c(C)[nH]c(C)c1S(=O)(=O)N1CCCC(C(=O)N2CCN(c3ccc(Cl)cc3)CC2)C1 (stereo not given)	none (no result: BRCA1 expr act, IL-2 act, Giardia kill)
O=C(CSc1ccc(Cl)cc1)N1CCOCC1	none
COc1ccccc1C(=O)Nc1ccc2c(c1)nc(CCNC(C)=O)n2C	BRCA1 expr act 10µM
Cc1ccc(N(C(=O)c2snc(C(N)=O)c2N)C(CC(C)C)C(=O)NC2CCCC2)cc1 (stereo not given)	none
CN(C)c1ccc(/C=C/c2ccnc3c(Cl)cccc23)cc1	none (no result: IDH1 R132H inh, BRCA1 expr act, IL-2 act, Giardia kill)
CCOC(=O)/C(=C\c1cn(C)c2ccccc12)[N+](=O)[O-]	rTrxR1 inhibitor 18µM
Cc1ccccc1Cn1ccc(-c2ccc3c(c2)OCO3)n1	BRCA1 expr act inconclusive
O=C(O)c1ccc(COc2ccc3c4c(c(=O)oc3c2)CCC4)o1	none
CC(C)NC(=O)N1CCCN(c2nc3ccc(Cl)cc3s2)CC1	none
O=C(c1ccco1)N1CCN(c2ccc(Cl)c(Cl)c2)CC1	BRCA1 expr act 13µM
CCOc1ccc(/C=C(\C#N)C(=O)Nc2cccnc2)cc1	none
COc1cc(C=O)ccc1OCCCOc1ccccc1[N+](=O)[O-]	BRCA1 expr act 7.1µM
COc1ccccc1N(CC(=O)NCc1ccco1)S(=O)(=O)c1ccc(C)cc1	rTrxR1 inhibitor 32µM
O=C(c1ccccc1)C1CN(Cc2ccccc2)CCC1(O)c1ccccc1 (stereo not given)	rTrxR1 inhibitor 7.1µM
CCOC(=O)c1c(C)c(C(=O)NCCc2ccccc2)c(C)n1C	BRCA1 expr act 10µM
Cc1ccc2oc(C(=O)N(C)Cc3ccon3)c(C)c2c1	BRCA1 expr act 8.9µM
COc1cc(/C=N/N2CCOCC2)ccc1OCc1ccccc1	BRCA1 expr act 7.9µM
COc1cc(C(c2c(C)[nH][nH]c2=O)c2c(C)[nH][nH]c2=O)ccc1OCc1ccc([N+](=O)[O-])cc1	BRCA1 expr act 3.16µM
CCCCCn1c(=O)[nH]c2cc(C(=O)N3CCN(c4cccc(C)c4)C(C)C3)ccc2c1=O (stereo not given)	none (no result: IL-2 act, Giardia kill)
O=P(Cc1ccccc1)(c1ccccc1)c1ccccc1	none
O=C(NCc1ccccc1)c1cc(-c2ccco2)on1	BRCA1 expr act 11µM
COc1ccc(/C=c2\[nH]c(=O)/c(=C/c3ccc(OC)cc3)[nH]c2=O)cc1	none (no result: IDH1 R132H inh, BRCA1 expr act, IL-2 act, Giardia kill)
COc1ccccc1N1CCN(C(=O)c2cc(-c3ccco3)on2)CC1	rTrxR1 inhibitor 45µM
CCOC(=O)c1sc(-c2ccc(Br)cc2)cc1N	BRCA1 expr act 7.1µM
Nc1ccc2cccnc2c1	BRCA1 expr act inconclusive (no result: IDH1 R132H inh, IL-2 act, Giardia kill)
Cc1ccccc1S(=O)(=O)NC1OC(=O)C(Cl)=C1Cl (stereo not given)	rTrxR1 inhibitor 13µM
O=C(NCc1ccccc1)[C@@H]1CCCN1C(=O)[C@@H]1CCCN1C(=O)c1cccs1	none (no result: TrxR1 substrate, IDH1 R132H inh, Giardia kill, rTrxR1 inhibitor)
COc1ccc(C(=O)CC(Nc2ccc([N+](=O)[O-])cc2)c2ccc(OC)cc2)cc1 (stereo not given)	none
Cc1nc(-c2ccc(NC(=O)c3ccc(Br)o3)cc2)cs1	BRCA1 expr act 11.2µM
CN(C)CCNC(=O)c1ccc(-n2c(-c3ccccc3)cc3c2CCCC3)cc1	none (no result: BRCA1 expr act, IL-2 act, Giardia kill)
COc1cc2c(C(=O)NCc3ccc(C)o3)cn(CC(C)C)c(=O)c2cc1OC	rTrxR1 inhibitor 20µM
O=C(Nc1nc(-c2ccc(Cl)cc2)cs1)C1CCCO1 (stereo not given)	BRCA1 expr act 6.3µM

Screens deposited in PubChem by National Center for Advancing Translational Sciences (NCATS).
